# Source: article PMC7862700, “An all-to-all approach to the identification of sequence-specific readers for epigenetic DNA modifications on cytosine”
# Experiments:
# Test in all cases: DAPPL (digital affinity profiling via proximity ligation, sequencing); 10 mM Tris-HCl pH 7.5, 50 mM NaCl, 1 mM DTT, 4% glycerol, room temperature, 30 min; GST-TFs on glutathione beads, 16-mer random dsDNA library, 0.1% formaldehyde crosslink after washing; high values mean tight binding
# [1] = target: T1, FEV (Homo sapiens, UniProt Q99581 1-238); conditions: protein: recombinant; tags: N-terminal GST; dsDNA, one strand shown
# T1 sequence: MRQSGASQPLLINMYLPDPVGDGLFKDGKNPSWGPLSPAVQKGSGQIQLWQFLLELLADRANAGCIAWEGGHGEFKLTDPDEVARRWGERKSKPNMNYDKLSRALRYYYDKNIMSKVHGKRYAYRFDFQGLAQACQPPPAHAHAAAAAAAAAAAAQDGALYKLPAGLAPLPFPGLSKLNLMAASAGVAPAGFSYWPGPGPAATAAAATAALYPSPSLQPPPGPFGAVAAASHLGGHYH
# How it was run: (§1)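 The binding signal reported is, for every hexamer, its read frequency for a factor over its read frequency for the tag-only sample. Reads came from pools of yeast-expressed, GST-fused human transcription factors on glutathione beads, barcoded with DNA and mixed with that sample, which were incubated with 200 nmole of a random double-stranded 16-mer DNA library in Tris/NaCl/DTT/glycerol buffer at room temperature for 30 min. After washing, the pools were crosslinked with 0.1% formaldehyde, proximity-ligated with BsaI/T4 ligase for 1 h at 37 °C, PCR-amplified and sequenced on an Illumina NextSeq500.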
# [2] = target: ETV5 (Homo sapiens, UniProt P41161 1-510); conditions: protein: recombinant; tags: N-terminal GST; dsDNA, one strand shown
# How it was run: as §1
# [3] = target: HSF1 (Homo sapiens, UniProt Q00613 1-529); conditions: protein: recombinant; tags: N-terminal GST; chain copies: 3; dsDNA, one strand shown
# How it was run: as §1
# [4] = target: T2, SPIC (Homo sapiens, UniProt Q8N5J4 1-248); conditions: protein: recombinant; tags: N-terminal GST; dsDNA, one strand shown
# T2 sequence: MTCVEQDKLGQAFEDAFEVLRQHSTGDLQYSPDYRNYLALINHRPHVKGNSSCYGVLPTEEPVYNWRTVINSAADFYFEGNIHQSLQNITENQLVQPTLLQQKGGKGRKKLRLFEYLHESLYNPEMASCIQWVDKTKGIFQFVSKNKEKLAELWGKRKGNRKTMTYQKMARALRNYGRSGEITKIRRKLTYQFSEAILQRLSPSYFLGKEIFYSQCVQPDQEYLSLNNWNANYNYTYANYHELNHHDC
# How it was run: as §1
# [5] = target: ELF4 (Homo sapiens, UniProt Q99607 1-663); conditions: protein: recombinant; tags: N-terminal GST; dsDNA, one strand shown
# How it was run: as §1
# [6] = target: T3, ELK4 (Homo sapiens, UniProt P28324-2 1-405); conditions: protein: recombinant; tags: N-terminal GST; dsDNA, one strand shown
# T3 sequence: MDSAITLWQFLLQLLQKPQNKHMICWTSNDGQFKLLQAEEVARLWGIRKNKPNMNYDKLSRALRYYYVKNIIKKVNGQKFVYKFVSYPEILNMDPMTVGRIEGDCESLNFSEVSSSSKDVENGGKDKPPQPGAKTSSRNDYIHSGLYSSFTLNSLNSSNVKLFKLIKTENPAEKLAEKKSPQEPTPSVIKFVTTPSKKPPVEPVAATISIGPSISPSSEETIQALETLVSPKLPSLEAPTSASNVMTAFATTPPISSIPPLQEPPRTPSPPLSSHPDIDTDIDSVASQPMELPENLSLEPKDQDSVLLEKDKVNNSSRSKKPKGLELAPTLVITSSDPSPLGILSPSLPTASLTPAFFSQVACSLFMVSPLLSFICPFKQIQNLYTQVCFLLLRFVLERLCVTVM
# How it was run: as §1
# [7] = target: T4, ETV2 (Homo sapiens, UniProt O00321 1-342); conditions: protein: recombinant; tags: N-terminal GST; dsDNA, one strand shown
# T4 sequence: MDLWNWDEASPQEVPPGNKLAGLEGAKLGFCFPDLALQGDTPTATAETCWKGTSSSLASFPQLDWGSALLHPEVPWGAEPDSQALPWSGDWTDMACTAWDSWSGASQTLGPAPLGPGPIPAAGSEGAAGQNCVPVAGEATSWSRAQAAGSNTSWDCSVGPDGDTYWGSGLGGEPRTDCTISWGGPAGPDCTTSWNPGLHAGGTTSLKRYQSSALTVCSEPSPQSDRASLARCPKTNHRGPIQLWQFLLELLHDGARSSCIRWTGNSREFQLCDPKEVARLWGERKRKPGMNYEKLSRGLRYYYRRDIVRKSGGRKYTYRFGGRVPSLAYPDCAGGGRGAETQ
# How it was run: as §1
# [8] = target: T5, ELF3 (Homo sapiens, UniProt P78545 1-371); conditions: protein: recombinant; tags: N-terminal GST; dsDNA, one strand shown
# T5 sequence: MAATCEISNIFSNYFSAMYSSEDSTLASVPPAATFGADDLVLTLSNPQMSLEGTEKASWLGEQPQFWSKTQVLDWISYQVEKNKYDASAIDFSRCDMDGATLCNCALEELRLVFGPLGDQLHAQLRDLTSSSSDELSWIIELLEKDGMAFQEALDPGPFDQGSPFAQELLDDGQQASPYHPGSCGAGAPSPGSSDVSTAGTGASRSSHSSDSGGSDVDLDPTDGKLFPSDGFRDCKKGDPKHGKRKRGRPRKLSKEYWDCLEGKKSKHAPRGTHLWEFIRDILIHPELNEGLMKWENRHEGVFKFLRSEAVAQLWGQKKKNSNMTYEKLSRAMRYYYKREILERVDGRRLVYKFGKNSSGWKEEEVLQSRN
# How it was run: as §1
# [9] = target: CRX (Homo sapiens, UniProt O43186 1-299); conditions: protein: recombinant; tags: N-terminal GST; dsDNA, one strand shown
# How it was run: as §1
# [10] = target: ETV1 (Homo sapiens, UniProt P50549 1-477); conditions: protein: recombinant; tags: N-terminal GST; dsDNA, one strand shown
# How it was run: as §1
# [11] = target: T6, ERF (Homo sapiens, UniProt P50548 1-548); conditions: protein: recombinant; tags: N-terminal GST; dsDNA, one strand shown
# T6 sequence: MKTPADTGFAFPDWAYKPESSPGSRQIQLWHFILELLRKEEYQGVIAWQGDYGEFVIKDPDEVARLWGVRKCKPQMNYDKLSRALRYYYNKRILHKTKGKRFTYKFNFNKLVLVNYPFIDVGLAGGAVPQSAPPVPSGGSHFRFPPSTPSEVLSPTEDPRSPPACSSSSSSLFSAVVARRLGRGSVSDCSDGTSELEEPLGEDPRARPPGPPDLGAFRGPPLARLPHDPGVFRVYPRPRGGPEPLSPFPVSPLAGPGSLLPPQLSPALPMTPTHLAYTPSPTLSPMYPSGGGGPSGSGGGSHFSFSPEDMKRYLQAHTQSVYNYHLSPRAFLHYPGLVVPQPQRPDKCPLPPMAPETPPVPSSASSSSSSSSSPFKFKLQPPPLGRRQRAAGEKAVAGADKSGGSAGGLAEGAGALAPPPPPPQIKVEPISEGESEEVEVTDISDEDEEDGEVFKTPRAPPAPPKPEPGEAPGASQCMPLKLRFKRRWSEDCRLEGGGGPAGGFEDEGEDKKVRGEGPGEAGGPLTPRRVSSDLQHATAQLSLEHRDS
# How it was run: as §1
# [12] = target: T7, ETV3L (Homo sapiens, UniProt Q6ZN32 1-361); conditions: protein: recombinant; tags: N-terminal GST; dsDNA, one strand shown
# T7 sequence: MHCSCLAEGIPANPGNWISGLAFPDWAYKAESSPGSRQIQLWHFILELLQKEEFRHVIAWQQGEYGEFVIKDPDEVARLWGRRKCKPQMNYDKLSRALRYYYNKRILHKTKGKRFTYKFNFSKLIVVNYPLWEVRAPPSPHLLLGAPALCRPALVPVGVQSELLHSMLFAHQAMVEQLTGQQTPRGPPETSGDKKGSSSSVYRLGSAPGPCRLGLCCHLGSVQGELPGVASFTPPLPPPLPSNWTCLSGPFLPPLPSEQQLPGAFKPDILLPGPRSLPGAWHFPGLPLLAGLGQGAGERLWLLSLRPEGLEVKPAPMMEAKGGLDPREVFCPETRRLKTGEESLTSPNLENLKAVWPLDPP
# How it was run: as §1
# [13] = target: T8, ETS2 (Homo sapiens, UniProt P15036 1-469); conditions: protein: recombinant; tags: N-terminal GST; dsDNA, one strand shown
# T8 sequence: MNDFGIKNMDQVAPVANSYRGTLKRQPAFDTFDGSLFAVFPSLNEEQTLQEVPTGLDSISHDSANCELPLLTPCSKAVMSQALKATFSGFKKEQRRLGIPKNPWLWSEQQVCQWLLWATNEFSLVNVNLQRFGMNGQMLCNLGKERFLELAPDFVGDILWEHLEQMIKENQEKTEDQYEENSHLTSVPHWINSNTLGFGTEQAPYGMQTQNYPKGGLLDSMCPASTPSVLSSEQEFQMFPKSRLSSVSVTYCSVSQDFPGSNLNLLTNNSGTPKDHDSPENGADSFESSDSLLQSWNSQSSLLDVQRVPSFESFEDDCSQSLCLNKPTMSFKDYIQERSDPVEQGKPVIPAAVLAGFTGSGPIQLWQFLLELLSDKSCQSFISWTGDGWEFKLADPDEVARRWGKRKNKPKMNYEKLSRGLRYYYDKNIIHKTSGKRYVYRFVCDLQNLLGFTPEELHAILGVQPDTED
# How it was run: as §1
# [14] = target: T9, SPDEF (Homo sapiens, UniProt O95238 1-335); conditions: protein: recombinant; tags: N-terminal GST; dsDNA, one strand shown
# T9 sequence: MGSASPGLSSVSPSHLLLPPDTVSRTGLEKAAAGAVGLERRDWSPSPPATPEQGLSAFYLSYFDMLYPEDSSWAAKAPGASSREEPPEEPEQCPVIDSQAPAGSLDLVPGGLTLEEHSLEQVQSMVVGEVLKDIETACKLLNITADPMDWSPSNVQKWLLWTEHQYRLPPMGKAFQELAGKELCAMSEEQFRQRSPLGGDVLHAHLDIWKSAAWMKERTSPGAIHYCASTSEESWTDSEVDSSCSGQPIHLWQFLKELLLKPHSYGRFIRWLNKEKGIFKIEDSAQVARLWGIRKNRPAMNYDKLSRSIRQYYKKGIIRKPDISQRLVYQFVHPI
# How it was run: as §1
# [15] = target: T10, ETV7 (Homo sapiens, UniProt Q9Y603 1-341); conditions: protein: recombinant; tags: N-terminal GST; dsDNA, one strand shown
# T10 sequence: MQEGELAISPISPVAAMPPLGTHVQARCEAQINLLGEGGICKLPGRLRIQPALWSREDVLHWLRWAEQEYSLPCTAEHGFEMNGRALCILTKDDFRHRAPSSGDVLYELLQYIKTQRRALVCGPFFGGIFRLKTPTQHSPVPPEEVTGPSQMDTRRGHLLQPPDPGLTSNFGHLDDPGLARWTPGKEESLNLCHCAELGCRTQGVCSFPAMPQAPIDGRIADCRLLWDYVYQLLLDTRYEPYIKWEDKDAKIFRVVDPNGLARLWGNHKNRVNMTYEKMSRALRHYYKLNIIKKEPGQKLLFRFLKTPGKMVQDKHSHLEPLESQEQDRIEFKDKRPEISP
# How it was run: as §1
# [16] = target: T11, ELF5 (Homo sapiens, UniProt Q9UKW6-2 1-255); conditions: protein: recombinant; tags: N-terminal GST; dsDNA, one strand shown
# T11 sequence: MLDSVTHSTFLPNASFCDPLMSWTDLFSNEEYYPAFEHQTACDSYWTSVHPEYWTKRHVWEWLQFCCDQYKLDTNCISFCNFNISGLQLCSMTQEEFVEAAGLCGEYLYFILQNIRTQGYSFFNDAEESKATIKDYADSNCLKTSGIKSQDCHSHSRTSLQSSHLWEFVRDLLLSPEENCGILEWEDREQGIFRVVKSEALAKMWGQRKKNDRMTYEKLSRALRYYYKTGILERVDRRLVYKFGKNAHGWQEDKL
# How it was run: as §1
# [17] = target: T12, ETV3 (Homo sapiens, UniProt P41162-2 1-143); conditions: protein: recombinant; tags: N-terminal GST; dsDNA, one strand shown
# T12 sequence: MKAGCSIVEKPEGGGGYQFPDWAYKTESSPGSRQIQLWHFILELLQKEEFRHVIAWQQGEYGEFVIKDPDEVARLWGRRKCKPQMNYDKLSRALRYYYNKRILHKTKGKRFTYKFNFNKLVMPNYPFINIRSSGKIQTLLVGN
# How it was run: as §1
# [18] = target: ETV6 (Homo sapiens, UniProt P41212 1-452); conditions: protein: recombinant; tags: N-terminal GST; dsDNA, one strand shown
# How it was run: as §1
# Sequence of ELF4 (Q99607 whole entry): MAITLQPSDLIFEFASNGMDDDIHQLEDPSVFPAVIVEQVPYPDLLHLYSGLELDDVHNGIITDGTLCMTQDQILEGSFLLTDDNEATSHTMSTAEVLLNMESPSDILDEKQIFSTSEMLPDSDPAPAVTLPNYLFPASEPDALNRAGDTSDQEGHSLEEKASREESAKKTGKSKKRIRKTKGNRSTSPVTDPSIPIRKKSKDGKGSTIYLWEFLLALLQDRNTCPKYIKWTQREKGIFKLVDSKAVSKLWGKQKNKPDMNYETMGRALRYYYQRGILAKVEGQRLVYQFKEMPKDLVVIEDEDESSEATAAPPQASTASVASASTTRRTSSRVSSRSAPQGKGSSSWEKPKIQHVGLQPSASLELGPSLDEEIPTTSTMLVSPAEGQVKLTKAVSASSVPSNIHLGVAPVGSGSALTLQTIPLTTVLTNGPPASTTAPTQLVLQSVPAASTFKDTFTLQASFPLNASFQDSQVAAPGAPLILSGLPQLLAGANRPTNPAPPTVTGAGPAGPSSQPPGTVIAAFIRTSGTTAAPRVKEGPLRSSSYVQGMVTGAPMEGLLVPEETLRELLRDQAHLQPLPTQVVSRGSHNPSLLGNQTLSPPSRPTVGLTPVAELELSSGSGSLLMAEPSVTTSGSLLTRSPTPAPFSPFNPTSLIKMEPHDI
# Sequence of HSF1 (Q00613 whole entry): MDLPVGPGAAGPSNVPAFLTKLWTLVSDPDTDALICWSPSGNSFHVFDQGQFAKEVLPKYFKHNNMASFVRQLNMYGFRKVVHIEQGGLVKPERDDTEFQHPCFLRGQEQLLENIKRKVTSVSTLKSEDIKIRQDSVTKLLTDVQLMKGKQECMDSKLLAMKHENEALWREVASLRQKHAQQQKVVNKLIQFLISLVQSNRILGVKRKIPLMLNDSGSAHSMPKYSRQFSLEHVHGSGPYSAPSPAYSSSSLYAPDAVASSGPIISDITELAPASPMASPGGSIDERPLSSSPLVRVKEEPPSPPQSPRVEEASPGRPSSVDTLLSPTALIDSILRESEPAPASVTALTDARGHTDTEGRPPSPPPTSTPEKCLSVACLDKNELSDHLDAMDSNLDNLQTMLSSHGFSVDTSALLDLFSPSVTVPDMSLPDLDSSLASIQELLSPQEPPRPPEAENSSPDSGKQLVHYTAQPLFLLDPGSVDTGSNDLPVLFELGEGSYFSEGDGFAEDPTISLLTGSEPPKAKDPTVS
# Sequence of ETV5 (P41161 whole entry): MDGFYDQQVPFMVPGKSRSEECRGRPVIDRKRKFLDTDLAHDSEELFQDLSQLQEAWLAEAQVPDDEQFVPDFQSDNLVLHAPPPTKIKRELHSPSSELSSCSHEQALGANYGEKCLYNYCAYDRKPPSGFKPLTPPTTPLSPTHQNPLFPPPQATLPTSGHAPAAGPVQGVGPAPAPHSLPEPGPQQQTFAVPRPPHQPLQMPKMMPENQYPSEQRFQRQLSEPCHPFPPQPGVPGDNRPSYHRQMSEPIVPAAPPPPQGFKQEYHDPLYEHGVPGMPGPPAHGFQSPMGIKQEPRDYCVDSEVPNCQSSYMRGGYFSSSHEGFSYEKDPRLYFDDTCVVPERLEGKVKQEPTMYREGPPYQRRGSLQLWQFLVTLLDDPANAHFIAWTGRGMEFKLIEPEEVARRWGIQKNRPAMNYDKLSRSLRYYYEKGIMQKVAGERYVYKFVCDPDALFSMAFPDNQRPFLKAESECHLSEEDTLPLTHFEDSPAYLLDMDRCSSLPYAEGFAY
# Sequence of CRX (O43186 whole entry): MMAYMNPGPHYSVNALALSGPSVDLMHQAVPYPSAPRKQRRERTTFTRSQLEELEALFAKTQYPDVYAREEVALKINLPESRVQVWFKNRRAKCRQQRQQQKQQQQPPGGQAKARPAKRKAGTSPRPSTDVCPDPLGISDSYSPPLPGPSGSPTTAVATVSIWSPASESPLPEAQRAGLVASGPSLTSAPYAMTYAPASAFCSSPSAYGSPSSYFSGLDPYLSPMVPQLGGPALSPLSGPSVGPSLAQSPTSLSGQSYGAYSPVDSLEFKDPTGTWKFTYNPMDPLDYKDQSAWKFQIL
# Sequence of ETV6 (P41212 whole entry): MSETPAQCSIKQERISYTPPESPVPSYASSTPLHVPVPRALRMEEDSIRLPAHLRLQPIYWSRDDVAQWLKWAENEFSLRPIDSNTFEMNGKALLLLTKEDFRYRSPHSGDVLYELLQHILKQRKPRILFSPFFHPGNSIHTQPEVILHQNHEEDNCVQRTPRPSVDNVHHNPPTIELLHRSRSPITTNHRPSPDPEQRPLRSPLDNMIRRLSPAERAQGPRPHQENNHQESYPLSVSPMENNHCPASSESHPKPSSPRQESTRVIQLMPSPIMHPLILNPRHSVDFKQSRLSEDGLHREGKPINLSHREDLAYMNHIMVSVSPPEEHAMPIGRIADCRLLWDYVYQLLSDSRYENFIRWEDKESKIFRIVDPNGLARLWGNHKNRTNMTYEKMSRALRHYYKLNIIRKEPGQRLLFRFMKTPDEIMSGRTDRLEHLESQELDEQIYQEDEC
# Sequence of ETV1 (P50549 whole entry): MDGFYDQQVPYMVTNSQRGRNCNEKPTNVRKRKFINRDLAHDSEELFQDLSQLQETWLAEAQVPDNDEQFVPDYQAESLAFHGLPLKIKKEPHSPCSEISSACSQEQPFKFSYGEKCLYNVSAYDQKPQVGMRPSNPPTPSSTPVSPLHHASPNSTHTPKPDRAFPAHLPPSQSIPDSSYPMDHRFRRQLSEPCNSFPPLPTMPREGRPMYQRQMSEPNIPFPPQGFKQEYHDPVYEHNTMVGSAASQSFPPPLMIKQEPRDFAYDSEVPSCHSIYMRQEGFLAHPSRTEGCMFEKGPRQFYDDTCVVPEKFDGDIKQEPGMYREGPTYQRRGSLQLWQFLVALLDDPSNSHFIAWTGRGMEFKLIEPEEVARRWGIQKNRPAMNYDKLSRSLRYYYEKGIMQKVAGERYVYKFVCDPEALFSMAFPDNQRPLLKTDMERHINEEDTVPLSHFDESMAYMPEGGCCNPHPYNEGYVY
sequence,measurement,setting,value
CTTCCC,binding signal,[1],"1.91 fold enrichment (6-mer frequency, TF over GST control)"
same,binding signal,[2],"2.24 fold enrichment (6-mer frequency, TF over GST control)"
same,binding signal,[3],"1.55 fold enrichment (6-mer frequency, TF over GST control)"
same,binding signal,[4],"2.34 fold enrichment (6-mer frequency, TF over GST control)"
same,binding signal,[5],"1.95 fold enrichment (6-mer frequency, TF over GST control)"
same,binding signal,[6],"1.81 fold enrichment (6-mer frequency, TF over GST control)"
same,binding signal,[7],"2.4 fold enrichment (6-mer frequency, TF over GST control)"
same,binding signal,[8],"2.12 fold enrichment (6-mer frequency, TF over GST control)"
same,binding signal,[9],"1.33 fold enrichment (6-mer frequency, TF over GST control)"
same,binding signal,[10],"2.01 fold enrichment (6-mer frequency, TF over GST control)"
same,binding signal,[11],"1.94 fold enrichment (6-mer frequency, TF over GST control)"
same,binding signal,[12],"2.18 fold enrichment (6-mer frequency, TF over GST control)"
same,binding signal,[13],"2.32 fold enrichment (6-mer frequency, TF over GST control)"
same,binding signal,[14],"2.14 fold enrichment (6-mer frequency, TF over GST control)"
same,binding signal,[15],"1.95 fold enrichment (6-mer frequency, TF over GST control)"
same,binding signal,[16],"3.61 fold enrichment (6-mer frequency, TF over GST control)"
same,binding signal,[17],"2.3 fold enrichment (6-mer frequency, TF over GST control)"
same,binding signal,[18],"2.54 fold enrichment (6-mer frequency, TF over GST control)"
